Experimental findings from ChEMBL document CHEMBL2218924, “A broad activity screen in support of a chemogenomic map for kinase signalling research and drug discovery” (Biochem J, 2013) are described below.

For experiment [1], the target named is T1, Ephrin type-B receptor 1 (Homo sapiens) (UniProt P54762).
T1 sequence (whole entry): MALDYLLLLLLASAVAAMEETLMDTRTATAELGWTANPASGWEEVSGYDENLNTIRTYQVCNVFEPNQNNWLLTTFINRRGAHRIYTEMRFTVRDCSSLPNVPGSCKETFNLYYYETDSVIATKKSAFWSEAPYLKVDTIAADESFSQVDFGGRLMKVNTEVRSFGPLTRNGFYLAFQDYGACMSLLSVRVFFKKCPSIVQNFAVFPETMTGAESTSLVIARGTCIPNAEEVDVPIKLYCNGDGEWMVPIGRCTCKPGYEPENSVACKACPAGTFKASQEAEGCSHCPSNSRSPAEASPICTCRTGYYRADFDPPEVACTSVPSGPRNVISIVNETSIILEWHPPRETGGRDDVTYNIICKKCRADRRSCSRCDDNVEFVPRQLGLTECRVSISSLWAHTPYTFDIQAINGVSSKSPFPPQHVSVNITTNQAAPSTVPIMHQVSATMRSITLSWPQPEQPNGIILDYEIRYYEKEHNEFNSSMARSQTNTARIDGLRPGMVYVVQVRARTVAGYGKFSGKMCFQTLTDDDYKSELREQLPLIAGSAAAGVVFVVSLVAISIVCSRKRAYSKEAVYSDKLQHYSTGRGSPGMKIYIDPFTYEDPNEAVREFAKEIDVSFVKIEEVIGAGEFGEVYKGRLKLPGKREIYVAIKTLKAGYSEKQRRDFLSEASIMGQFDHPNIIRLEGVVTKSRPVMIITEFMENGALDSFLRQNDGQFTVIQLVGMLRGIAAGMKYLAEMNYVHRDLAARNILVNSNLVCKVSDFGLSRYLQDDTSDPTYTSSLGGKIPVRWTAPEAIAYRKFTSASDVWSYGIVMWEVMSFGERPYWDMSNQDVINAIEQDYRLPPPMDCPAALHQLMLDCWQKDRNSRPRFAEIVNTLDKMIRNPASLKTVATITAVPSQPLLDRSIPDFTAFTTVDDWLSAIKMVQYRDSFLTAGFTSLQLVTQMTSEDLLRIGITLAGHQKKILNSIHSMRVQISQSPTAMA
The note with it: at 10 µM.

Experiment [2] deals with T2, Ephrin type-B receptor 2 (Homo sapiens) (UniProt P29323).
T2 sequence (whole entry): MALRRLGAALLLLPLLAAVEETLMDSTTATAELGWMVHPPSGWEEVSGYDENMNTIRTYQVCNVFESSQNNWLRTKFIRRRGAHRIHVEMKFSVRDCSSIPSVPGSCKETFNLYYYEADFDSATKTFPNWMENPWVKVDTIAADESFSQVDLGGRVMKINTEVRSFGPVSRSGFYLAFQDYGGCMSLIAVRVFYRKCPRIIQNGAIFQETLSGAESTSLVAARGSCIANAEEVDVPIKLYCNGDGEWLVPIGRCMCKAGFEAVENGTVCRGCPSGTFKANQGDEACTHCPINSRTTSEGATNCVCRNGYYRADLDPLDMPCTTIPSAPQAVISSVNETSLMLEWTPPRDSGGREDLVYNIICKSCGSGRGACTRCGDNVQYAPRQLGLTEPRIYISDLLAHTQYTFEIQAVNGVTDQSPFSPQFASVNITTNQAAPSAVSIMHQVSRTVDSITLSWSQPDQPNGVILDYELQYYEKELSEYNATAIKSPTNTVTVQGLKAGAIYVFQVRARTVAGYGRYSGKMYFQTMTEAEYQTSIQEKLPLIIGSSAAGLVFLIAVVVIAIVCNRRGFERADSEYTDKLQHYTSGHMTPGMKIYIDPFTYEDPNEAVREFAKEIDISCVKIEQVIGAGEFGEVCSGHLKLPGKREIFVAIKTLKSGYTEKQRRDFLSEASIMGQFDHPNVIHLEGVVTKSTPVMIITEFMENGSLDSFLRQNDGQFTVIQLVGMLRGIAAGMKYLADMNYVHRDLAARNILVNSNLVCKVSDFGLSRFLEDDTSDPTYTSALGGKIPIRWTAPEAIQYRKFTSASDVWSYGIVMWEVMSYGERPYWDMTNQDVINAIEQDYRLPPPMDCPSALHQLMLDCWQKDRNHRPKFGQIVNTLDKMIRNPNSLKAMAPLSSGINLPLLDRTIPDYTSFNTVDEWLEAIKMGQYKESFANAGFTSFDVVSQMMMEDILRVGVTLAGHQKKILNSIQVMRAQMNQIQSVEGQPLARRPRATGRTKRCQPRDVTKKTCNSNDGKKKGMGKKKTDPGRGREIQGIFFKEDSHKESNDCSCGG
The note with it: at 1 µM.

The target in experiment [3] is T2, Ephrin type-B receptor 2 (Homo sapiens). The note with it: at 10 µM.
Experiment [4] concerns the target T3, Ephrin type-B receptor 3 (Homo sapiens) (UniProt P54753).
T3 sequence (whole entry): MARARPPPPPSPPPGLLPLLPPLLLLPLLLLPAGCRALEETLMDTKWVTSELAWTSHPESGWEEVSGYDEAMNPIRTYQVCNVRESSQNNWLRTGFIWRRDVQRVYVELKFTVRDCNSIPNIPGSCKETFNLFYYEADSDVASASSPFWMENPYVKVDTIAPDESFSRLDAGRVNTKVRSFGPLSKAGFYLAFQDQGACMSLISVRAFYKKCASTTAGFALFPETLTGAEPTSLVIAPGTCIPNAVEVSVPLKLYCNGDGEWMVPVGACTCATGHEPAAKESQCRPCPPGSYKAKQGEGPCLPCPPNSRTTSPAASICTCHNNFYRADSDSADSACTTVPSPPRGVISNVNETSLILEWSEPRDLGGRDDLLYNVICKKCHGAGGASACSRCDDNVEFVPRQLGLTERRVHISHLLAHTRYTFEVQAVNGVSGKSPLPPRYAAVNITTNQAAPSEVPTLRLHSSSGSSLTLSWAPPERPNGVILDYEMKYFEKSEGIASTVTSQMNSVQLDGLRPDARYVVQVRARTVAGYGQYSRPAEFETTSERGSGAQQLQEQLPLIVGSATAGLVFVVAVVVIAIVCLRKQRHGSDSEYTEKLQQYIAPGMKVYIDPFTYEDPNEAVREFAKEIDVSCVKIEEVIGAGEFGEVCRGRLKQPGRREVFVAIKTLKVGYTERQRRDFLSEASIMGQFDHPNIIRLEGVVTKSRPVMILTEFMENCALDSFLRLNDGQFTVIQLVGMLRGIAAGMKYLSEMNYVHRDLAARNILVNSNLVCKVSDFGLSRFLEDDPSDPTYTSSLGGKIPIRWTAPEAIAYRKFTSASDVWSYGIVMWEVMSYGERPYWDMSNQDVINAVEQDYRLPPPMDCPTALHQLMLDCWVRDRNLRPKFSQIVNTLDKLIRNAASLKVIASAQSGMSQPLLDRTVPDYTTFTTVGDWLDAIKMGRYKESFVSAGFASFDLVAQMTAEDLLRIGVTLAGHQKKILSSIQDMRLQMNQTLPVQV
The note with it: at 1 µM.

For experiment [5], the target named is T3, Ephrin type-B receptor 3 (Homo sapiens). The note with it: at 10 µM.
The target of experiment [6] is T4, Ephrin type-B receptor 4 (Homo sapiens) (UniProt P54760).
T4 sequence (whole entry): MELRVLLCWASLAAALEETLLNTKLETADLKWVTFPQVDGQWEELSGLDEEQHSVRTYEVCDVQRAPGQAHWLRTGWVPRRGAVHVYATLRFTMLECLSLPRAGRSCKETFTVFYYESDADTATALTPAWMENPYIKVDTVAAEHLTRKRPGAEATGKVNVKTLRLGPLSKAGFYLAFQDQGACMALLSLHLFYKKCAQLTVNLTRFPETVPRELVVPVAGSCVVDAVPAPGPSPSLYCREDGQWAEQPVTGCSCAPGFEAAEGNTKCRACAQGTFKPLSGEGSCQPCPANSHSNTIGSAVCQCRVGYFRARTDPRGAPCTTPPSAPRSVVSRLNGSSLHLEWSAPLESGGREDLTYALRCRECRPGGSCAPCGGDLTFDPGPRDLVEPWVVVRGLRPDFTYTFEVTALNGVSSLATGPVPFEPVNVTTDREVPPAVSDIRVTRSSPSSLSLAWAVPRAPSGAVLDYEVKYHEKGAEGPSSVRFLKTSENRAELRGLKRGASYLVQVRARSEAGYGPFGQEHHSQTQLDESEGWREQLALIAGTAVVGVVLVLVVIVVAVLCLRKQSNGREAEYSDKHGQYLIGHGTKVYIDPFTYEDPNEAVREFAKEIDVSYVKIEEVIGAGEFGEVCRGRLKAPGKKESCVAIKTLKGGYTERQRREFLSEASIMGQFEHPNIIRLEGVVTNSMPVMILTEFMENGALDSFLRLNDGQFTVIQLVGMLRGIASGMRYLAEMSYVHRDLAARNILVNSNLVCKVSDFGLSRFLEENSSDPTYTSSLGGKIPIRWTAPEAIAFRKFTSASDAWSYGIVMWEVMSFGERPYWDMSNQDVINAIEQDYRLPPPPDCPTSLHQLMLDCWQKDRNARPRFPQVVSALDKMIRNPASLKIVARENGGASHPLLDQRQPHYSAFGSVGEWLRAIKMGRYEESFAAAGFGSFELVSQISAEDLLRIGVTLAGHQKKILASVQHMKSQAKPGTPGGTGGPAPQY
The note with it: at 1 µM.

The target of experiment [7] is T4, Ephrin type-B receptor 4 (Homo sapiens). The note with it: at 10 µM.
Experiment [8] addresses Receptor tyrosine-protein kinase erbB-4 (Homo sapiens) (UniProt Q15303). The note with it: at 1 µM.
Experiment [9] has the same target. The note with it: at 10 µM.
In experiment [10] the target is Focal adhesion kinase 1 (Homo sapiens) (UniProt Q05397). The note with it: at 1 µM.
Focal adhesion kinase 1 (Homo sapiens), sequence (Q05397 2-1052 limits assumed): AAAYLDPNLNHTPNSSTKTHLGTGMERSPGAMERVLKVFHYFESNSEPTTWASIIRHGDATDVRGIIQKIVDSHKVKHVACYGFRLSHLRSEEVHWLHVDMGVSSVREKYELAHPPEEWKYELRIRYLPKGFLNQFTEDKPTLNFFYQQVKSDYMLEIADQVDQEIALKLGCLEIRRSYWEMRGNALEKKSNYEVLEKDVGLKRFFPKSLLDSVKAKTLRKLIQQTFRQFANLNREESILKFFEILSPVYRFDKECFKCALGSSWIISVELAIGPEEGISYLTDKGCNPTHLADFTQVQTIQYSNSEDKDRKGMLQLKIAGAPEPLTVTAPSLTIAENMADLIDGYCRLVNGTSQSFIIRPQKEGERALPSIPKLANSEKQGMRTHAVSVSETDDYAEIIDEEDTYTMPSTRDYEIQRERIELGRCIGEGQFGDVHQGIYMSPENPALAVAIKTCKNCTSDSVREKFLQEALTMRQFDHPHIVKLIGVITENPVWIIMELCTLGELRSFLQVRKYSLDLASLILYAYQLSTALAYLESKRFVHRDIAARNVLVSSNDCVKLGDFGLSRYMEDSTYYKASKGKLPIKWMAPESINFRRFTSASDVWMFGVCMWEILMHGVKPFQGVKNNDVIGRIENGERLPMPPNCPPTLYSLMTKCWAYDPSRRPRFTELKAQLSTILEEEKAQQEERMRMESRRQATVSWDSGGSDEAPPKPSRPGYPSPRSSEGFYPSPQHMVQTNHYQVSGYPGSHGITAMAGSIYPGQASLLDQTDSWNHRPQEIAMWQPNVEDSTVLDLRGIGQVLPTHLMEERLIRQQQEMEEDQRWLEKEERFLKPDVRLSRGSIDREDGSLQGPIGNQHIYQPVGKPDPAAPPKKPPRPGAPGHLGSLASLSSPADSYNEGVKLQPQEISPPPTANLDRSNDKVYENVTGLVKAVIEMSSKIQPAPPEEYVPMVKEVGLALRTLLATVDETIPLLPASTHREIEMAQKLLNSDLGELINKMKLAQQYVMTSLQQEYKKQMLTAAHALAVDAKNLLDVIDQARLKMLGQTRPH

Receptor tyrosine-protein kinase erbB-4 (Homo sapiens), sequence (Q15303 whole entry): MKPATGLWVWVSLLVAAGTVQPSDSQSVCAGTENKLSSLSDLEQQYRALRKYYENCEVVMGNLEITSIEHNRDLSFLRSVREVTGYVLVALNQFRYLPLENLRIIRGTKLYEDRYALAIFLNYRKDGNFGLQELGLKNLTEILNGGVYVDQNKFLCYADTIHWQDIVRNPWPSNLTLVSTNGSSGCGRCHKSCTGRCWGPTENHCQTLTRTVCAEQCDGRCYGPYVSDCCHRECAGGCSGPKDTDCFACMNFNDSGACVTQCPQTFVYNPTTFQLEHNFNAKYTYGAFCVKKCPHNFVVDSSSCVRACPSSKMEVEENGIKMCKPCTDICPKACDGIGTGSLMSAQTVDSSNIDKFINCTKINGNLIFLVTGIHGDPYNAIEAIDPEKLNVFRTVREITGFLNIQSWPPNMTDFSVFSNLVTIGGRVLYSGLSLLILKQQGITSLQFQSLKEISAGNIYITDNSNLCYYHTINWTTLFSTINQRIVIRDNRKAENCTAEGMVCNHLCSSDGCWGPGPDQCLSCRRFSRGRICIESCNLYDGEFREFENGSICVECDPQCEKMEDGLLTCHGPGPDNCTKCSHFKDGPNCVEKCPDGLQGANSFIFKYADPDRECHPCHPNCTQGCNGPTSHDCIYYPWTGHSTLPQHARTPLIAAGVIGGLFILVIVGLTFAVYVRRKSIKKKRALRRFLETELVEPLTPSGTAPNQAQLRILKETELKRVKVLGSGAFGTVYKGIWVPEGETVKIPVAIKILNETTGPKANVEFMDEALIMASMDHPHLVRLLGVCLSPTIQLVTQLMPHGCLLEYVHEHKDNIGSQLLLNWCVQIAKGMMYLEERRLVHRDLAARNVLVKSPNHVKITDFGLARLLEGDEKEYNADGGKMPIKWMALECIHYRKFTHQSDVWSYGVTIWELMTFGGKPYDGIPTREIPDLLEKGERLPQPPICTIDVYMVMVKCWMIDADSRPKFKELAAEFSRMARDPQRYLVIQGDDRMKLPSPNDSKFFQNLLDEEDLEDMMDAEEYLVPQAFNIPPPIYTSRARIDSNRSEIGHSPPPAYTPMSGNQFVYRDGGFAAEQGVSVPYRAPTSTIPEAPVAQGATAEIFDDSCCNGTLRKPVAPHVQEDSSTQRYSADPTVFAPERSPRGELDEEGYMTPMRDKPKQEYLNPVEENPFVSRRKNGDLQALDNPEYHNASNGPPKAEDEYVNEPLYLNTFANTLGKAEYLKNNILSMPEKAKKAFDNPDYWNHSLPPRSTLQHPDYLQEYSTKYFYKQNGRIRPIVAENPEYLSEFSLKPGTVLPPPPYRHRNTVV

The residual activity is the signal under treatment as a percentage of the control signal. Turning to `COc1ccc(OC)c2c(=S)c3ccccc3[nH]c12`, the residual activity in experiment [1] was 83%; in experiment [2], 114%; in experiment [3], 118%; in experiment [4], 114% (inactive); in experiment [5], 101%; in experiment [6], 97%. Further, the residual activity in [7] worked out at 102%; in [8] it was 80%; in experiment [9], 77%; in experiment [10] it was 91%.
